Not all results are given here.
aSyn UTR act – Activators via SNCA 5'UTR binding, MLPCN; actives 7.1% (n = 300,000); activity score, % (tested at 7.5 µM), hits read low; alpha-synuclein 5'UTR reporter, activators screen; in the data active = activity score below about -60%
Large screens that a line does not name were inactive.

COc1ccccc1-c1cnn2c(NC3CCCC3)cc(C)nc12	aSyn UTR act -182
CC(=O)C1CCCN(C(=O)c2ccc3oc(CCc4ccccc4)nc3c2)C1 (stereo unspecified)	aSyn UTR act -94.0
S=C(Nc1ccccc1)Nc1nccs1	aSyn UTR act -176.5
COC(=O)c1cccc(NC(=O)c2cc3ccccc3o2)c1	aSyn UTR act -105
COc1cc(C(=O)Nc2cc(-c3nc4cc(C)ccc4o3)ccc2C)cc(OC)c1OC	aSyn UTR act -129
COc1ccc(Cl)cc1Nc1nc(N)c2ccccc2n1	aSyn UTR act -103.3
O=[N+]([O-])c1cc(C=Nc2ccc3ccccc3c2)ccc1Br	aSyn UTR act -119
CCCCN(CC)CCNC(=O)c1cc2c(-c3ccc(Cl)cc3)nn(C)c2s1	none
CCCC(=O)N(C)c1nnc(-c2ccc(OC)cc2)s1	aSyn UTR act -129
Cc1ccc(-c2cc3c(N=O)c4ccccc4c-3n[nH]2)cc1	none
O=C(Nc1ccc(Br)cc1)c1ccc2ncsc2c1	aSyn UTR act -127.9
O=C(Nc1nc(COc2ccccc2)cs1)C1CCC1	aSyn UTR act -103
COc1ccc(NC(=O)c2ccc3ncsc3c2)cc1	aSyn UTR act -167.8
COc1ccc(Cc2nc(-c3ccncc3)no2)cc1	aSyn UTR act -79
CCCCCCc1ccc(N2C[C@H](C)[C@@H](CC(=O)NCc3ccccc3)C2=O)cc1	aSyn UTR act -82
O=[N+]([O-])c1cc(O)c2ncccc2c1	none
Cc1cccc2c1OCC/C2=N\NC(=O)COc1ccccc1Cl	aSyn UTR act -79
CCOC(=O)C1CCN(C(=O)CN2C(=O)COc3ccc(C(C)(C)C)cc32)CC1	aSyn UTR act -111.2
CCCCc1ccc(NC(=O)Nc2cnccn2)cc1	aSyn UTR act -98
CC(C)(C)N=C1NN=C(c2cc3ccccc3o2)CS1	aSyn UTR act -74
COc1ccccc1OCCn1nnc2ccccc21	aSyn UTR act -101.0
CC1CCCCN1C(=O)COC(=O)c1n[nH]c2ccccc12 (stereo unspecified)	aSyn UTR act -73.3
CCOC(=S)SCC(=O)Nc1nc(-c2ccc(Br)cc2)cs1	none
Cc1ccc(C(=O)CSc2nnc3ccccn23)c(C)c1	aSyn UTR act -73.5
CC(C)n1c(CN(C)Cc2ccccc2)nc2c1c(=O)n(C)c(=O)n2C	none
CCc1nc(NC(C)(C)C)c2cnn(-c3ccccc3)c2n1	aSyn UTR act -128.6
O=c1nc2sc3ccccc3n2c(=O)n1-c1cccc(Cl)c1	aSyn UTR act -169
O=C(CSc1cccc[n+]1[O-])c1cc(Cl)ccc1Cl	aSyn UTR act -87.4
CC(=O)c1cc(NC(=O)c2ccc(C)cc2)c(=O)oc1C	aSyn UTR act -116.7
N/C(=N\OC(=O)c1ccccc1Cl)c1cccnc1	aSyn UTR act -168
CCOC(=O)c1cnn(-c2cc(Oc3ccccc3C)ncn2)c1N	aSyn UTR act -88
OCCNCc1ccc(OCc2ccc(Cl)cc2Cl)cc1	aSyn UTR act -84
O=C(CCl)NC(Cc1ccccc1)c1ccccc1 (stereo unspecified)	none
COC(=O)c1cccc(CSc2nc3ccccc3[nH]2)c1	aSyn UTR act -72
Cc1c(C)n(CCO)c2ncnc(Nc3ccc(F)cc3)c12	aSyn UTR act -64.0
COc1ccc(-c2noc(-c3cccnc3)n2)cc1OC	aSyn UTR act -159
Cc1ccc(OCC(=O)O/N=C(\N)c2cccnc2)cc1	aSyn UTR act -88
Nc1ccc2oc3ccccc3c2c1	aSyn UTR act -100.5
Nc1c(C(=O)Nc2ccccc2)sc2nc(-c3ccco3)ccc12	aSyn UTR act -176
COc1ccccc1-c1cc(C(=O)Nc2ccccc2SC)no1	aSyn UTR act -95.5
Cc1ccc(OCC(=O)Nc2ccc(F)cc2)cc1	aSyn UTR act -95.6
CC1CCCC(C)N1C(=O)CSc1nnc(-c2cccs2)o1 (stereo unspecified)	aSyn UTR act -82
COC(=O)c1cc(-c2ccc(OC)cc2)n[nH]1	aSyn UTR act -103.2
Cc1ccc(CSc2nnc(SCC(=O)N/N=C/c3c(C)nn(-c4ccccc4)c3C)s2)cc1	aSyn UTR act -114.5
Cc1cc(C(=O)CN2C(=O)NC3(CCCCC3)C2=O)c(C)n1C	aSyn UTR act -69
Cc1ccnc(NC(=O)c2cnc(Cl)c(Cl)c2)c1	aSyn UTR act -62
COc1ccc(Nc2n[nH]c(C)c2[N+](=O)[O-])cc1	aSyn UTR act -102.4
CN(C)C(=O)N1CCN(c2nc(-c3ccccc3)cs2)CC1	aSyn UTR act -192
CC1CCCN(c2nc3ccsc3c(=O)s2)C1 (stereo unspecified)	aSyn UTR act -148
CC(/C=C/c1ccccc1)=N\NC(N)=S	aSyn UTR act -100
COc1ccc(Nc2nnc(SCC3CCCO3)s2)cc1 (stereo unspecified)	aSyn UTR act -105
O=C(Nc1cnn(Cc2c(Cl)cccc2Cl)c1)c1ccc([N+](=O)[O-])cc1	aSyn UTR act -65
Cc1ccc(-n2cnc3sc(C)c(C)c3c2=O)cc1	aSyn UTR act -98
O=C1CNC(=S)N1c1nc2ccccc2s1	none
COc1cc(/C=C2\SC(=S)N(Nc3ccccc3)C2=O)ccc1O	aSyn UTR act -145
Cc1ccc(/C=C/C(=O)Nc2ccc(N(C)C)cc2)o1	aSyn UTR act -193
CCN(CC)S(=O)(=O)c1cc([N+](=O)[O-])ccc1NNC(=O)Nc1ccc(Cl)c(Cl)c1	none
CCC(C)c1ccc(OCC(=O)Nc2ccc(Cl)cn2)cc1 (stereo unspecified)	aSyn UTR act -72
C/C(=N\NC(=O)c1csc(C)c1C)c1ccc(C)s1	aSyn UTR act -93
CCCCOc1ccc(N=Nc2ccc(N)nc2N)cn1	aSyn UTR act -300.0
Cc1cccc(NC(=O)c2cnn(-c3ccccc3)c2C)c1C	aSyn UTR act -128.8
CC(=O)NCCc1nc2cc(NC(=O)c3ccc(Cl)cc3)ccc2n1C	aSyn UTR act -98
CCn1cc(Br)c(C(=O)Nc2ccc(F)c(Cl)c2)n1	aSyn UTR act -110
COc1ccc(/C=C2\SC(=S)N(CCC(=O)NC3C=CS(=O)(=O)C3)C2=O)cc1 (stereo unspecified)	none
Fc1cccc2sc(Nc3nc4c(F)cccc4s3)nc12	aSyn UTR act -210
Fc1cccc(NCCc2c[nH]c3ccccc23)n1	aSyn UTR act -101
CCOC(=O)N1CCN(C(=O)CSCC(=O)Nc2nc(-c3ccc(Cl)s3)cs2)CC1	aSyn UTR act -85.3
Cc1ccc(C)c(Nc2nc(N)c3ccccc3n2)c1	aSyn UTR act -157.4
COc1ccc(OCc2nc(N)nc(Nc3ccc(C)cc3)n2)cc1	aSyn UTR act -68.7
Oc1ccc(CNc2ccccc2F)c2cccnc12	none
c1cn2cc(-c3ccc4c(c3)OCO4)nc2s1	aSyn UTR act -137.1
COC(=O)c1cc(C(=O)N2CCN(c3cccc(C)c3C)CC2)cc([N+](=O)[O-])c1	none
COc1ccc(Nc2nc(N)c([N+](=O)[O-])c(NC3CCCCC3)n2)cc1	none
Cc1cc(C)n(-c2nc(SCCN(C)C)c3c4c(sc3n2)CCCC4)n1	aSyn UTR act -71
Cc1ccn2c(CN3CCOCC3)c(-c3ccccc3)nc2c1	aSyn UTR act -126
CC(/C=C/c1ccco1)=N\NC(=O)CNc1ccc2ccccc2c1	aSyn UTR act -70
Cc1cc(N)c2cc(NC(=O)/C=C/c3ccccc3Cl)ccc2n1	none
COc1cc(C(=O)Nc2ccc3c(c2)OCCO3)ccc1OC(C)C	aSyn UTR act -163

Compound activity (PubChem)
